Pf apPOL inh: Pf-apPOL DNA polymerase inhibition. Recombinant Pf-apPOL, molecular beacon fluorescence, 1.5 h. inhibition, % at 10 µM. 210,000 tested, 0.25% active. AID 1794808
mHTT CaM bind: mHTT-calmodulin interaction abrogation; P42858; AlphaScreen His-mHTT/GST-CaM binding, luminescence; inhibition, % at 15 µM; 190,000 tested, 3.6% active; AID 1671202;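 further: 0% = both proteins with DMSO and 100% = one protein alone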
* = called active by the depositor. An excerpt weighted towards active compounds, which were near 3.6% of everything screened. No stated cut-off is given here; in the data, active means inhibition above about 50%; inactive means the rest.

COc1cccc(-c2cc(C(F)(F)F)nc(S(C)(=O)=O)n2)c1 was read as Pf apPOL inh -1 and mHTT CaM bind 12.
Screening CN(C)c1ccc(C(=O)N2CCC(c3cnn(-c4ccc(F)cc4)c3)CC2)cc1 returned Pf apPOL inh -1 and mHTT CaM bind 4.
Cc1cccc2nnc(N3CCCC(C(=O)NCc4ccc(C(F)(F)F)cc4)C3)n12 (centres undefined) was read as Pf apPOL inh -7 and mHTT CaM bind 18.
`COc1cc(/C=C2\C(=O)NC(=O)N(c3ccc(C)cc3)C2=O)c([N+](=O)[O-])cc1OC` gave Pf apPOL inh 1 and mHTT CaM bind 5.
Screening CC/C(=C/c1ccccc1)c1cccc2[nH]c3c(OC)cccc3c12 returned Pf apPOL inh -5 and mHTT CaM bind 54*.
`CCN(CC)CC(=O)N1c2ccccc2Sc2ccc(Cl)cc21` gave Pf apPOL inh -4 and mHTT CaM bind 16.
Screening CSc1cccc(NC(=O)c2ccc(N(C)S(=O)(=O)c3ccccc3)cc2)c1 returned Pf apPOL inh -1 and mHTT CaM bind -3.
CN(C)CCNC(=O)C1CCN(c2nc3ccc(-c4ccncc4)nc3s2)CC1 was read as Pf apPOL inh -6 and mHTT CaM bind -2.
CCOC(=O)c1nc(N2CCCC2)c2oc3ccccc3c2n1 was read as Pf apPOL inh -4 and mHTT CaM bind 2.
O=CC1=C(c2ccccc2)Oc2ccccc2O1 was read as Pf apPOL inh -6 and mHTT CaM bind 51*.
Screening Cc1cc([N+](=O)[O-])ccc1N=Cc1ccc([N+](=O)[O-])cc1 returned Pf apPOL inh -2 and mHTT CaM bind -2.
Cc1ccc2c(c1)/C(=c1\sc3nc4ccccc4n3c1=O)C(=O)N2 was read as Pf apPOL inh 55* and mHTT CaM bind 0.
`CCn1cnc2sc(C(=O)Nc3ccccc3C(F)(F)F)c(C)c2c1=O` gave Pf apPOL inh -18 and mHTT CaM bind 2.
Screening CCc1noc(-c2cccn2Cc2ccccc2)n1 returned Pf apPOL inh 2 and mHTT CaM bind -47.
Oc1c(C=Nc2ccc(Br)cc2)[nH]c2ccc(Br)c(Cl)c12 was read as Pf apPOL inh -7 and mHTT CaM bind 58*.
Screening CCOc1cc(/C=C2\C(=O)ON=C2C)cc(Cl)c1OCc1cccc(F)c1 returned Pf apPOL inh -2 and mHTT CaM bind 87*.
`COc1ccc(C2Nc3ccccc3C3C=CCC32)cc1[N+](=O)[O-]` (centres undefined) gave Pf apPOL inh 0 and mHTT CaM bind 86*.
CC1(C)OC(=O)C(=Cc2ccc(-c3ccc([N+](=O)[O-])cc3)o2)C(=O)O1 was read as Pf apPOL inh -4 and mHTT CaM bind 2.
Screening COCOCCn1cc(CN2CCS(=O)(=O)N(Cc3ccc(-c4ccccc4)cc3)C(C(C)C)C2=O)nn1 (centres undefined) returned Pf apPOL inh -22 and mHTT CaM bind 54*.
CN(Cc1ccccc1)c1cc2c(c3c1ccn3C)C1CCC2C1 (centres undefined) was read as Pf apPOL inh -3 and mHTT CaM bind 71*.
`Cc1noc(-c2cccs2)c1C(=O)N1CCC(Cc2ccccc2)CC1` gave Pf apPOL inh 2 and mHTT CaM bind 71*.
Screening O[C@H]1CN(Cc2cccs2)[C@@H](c2ccccc2)C[C@@H]1n1cc(C2CC2)nn1 returned Pf apPOL inh -3 and mHTT CaM bind 18.
CCOCC(=O)N1CCN(Cc2nnnn2-c2ccc(F)cc2)CC1 was read as Pf apPOL inh -8 and mHTT CaM bind -15.
For O=C(NC1CCCCC1)C1c2ccccc2C(=O)N1C1CCCCC1 (centres undefined) the results were Pf apPOL inh -4 and mHTT CaM bind 9.
`CCN(CC)C(=O)C1CN(C(=O)c2ccccc2)CC1c1ccccc1` (centres undefined) gave Pf apPOL inh 0 and mHTT CaM bind 20.
Cc1ccc(-c2csc(Nc3ccccc3)n2)cc1 was read as Pf apPOL inh 0 and mHTT CaM bind 61*.
For COc1ccc(C2=NN(C(=O)CCCC(=O)O)C(c3ccccc3OC)C2)cc1OC (centres undefined) the results were Pf apPOL inh -12 and mHTT CaM bind 7.
CCc1cc(-c2[nH]ncc2-c2ccc([N+](=O)[O-])cc2)c(O)cc1OC was read as Pf apPOL inh 6 and mHTT CaM bind 95*.
O=C(Nc1ccccc1)c1ccc(Cl)c(S(=O)(=O)N(CCO)CCO)c1 was read as Pf apPOL inh 3 and mHTT CaM bind -5.
For COc1cccc(C(=O)Nc2ccc(Oc3cccc(C)c3)cc2)c1 the results were Pf apPOL inh -7 and mHTT CaM bind -15.
Screening O=C(CNS(=O)(=O)c1cccs1)Nc1cccc(C(F)(F)F)c1 returned Pf apPOL inh 6 and mHTT CaM bind -1.
For Cc1cccc(CNC(=O)c2nn(C)c3c2CN(C(=O)c2cccc(C)c2)CC3)c1 the results were Pf apPOL inh -7 and mHTT CaM bind 74*.
For Cc1ccc(S(=O)(=O)Nc2c(C)cc(O)c(Br)c2C)cc1 the results were Pf apPOL inh -1 and mHTT CaM bind 2.
For Cc1cccc(-n2c(C)nc3cc(C(=O)NCc4ccc(F)cc4)ccc32)c1 the results were Pf apPOL inh 35 and mHTT CaM bind 33.
Screening O=C(NCc1cc(-c2ccc(Cl)cc2)on1)c1ccc(Cn2ccnc2)cc1 returned Pf apPOL inh -6 and mHTT CaM bind 26.
For O=S(=O)(Cc1ccccc1)Nc1nc2ccccc2s1 the results were Pf apPOL inh 3 and mHTT CaM bind 0.
COc1cc(/C=C2/SC(=Nc3cc(C)cc(C)c3)NC2=O)cc([N+](=O)[O-])c1O was read as Pf apPOL inh -1 and mHTT CaM bind 54*.
For CCCCCCN1C[C@H](n2cc(COC(=O)c3ccccc3)nn2)[C@@H](O)C[C@@H]1c1ccc(Cl)cc1 the results were Pf apPOL inh -2 and mHTT CaM bind 32.
Screening CC1CCN(CC2CCN(S(=O)(=O)c3cccc(C(F)(F)F)c3)CC2)CC1 returned Pf apPOL inh 0 and mHTT CaM bind -17.
For Nc1cccc(Oc2c(F)c(F)c(Oc3cccc(N)c3)c(F)c2F)c1 the results were Pf apPOL inh -6 and mHTT CaM bind 42.
`Cc1ccccc1-c1noc(C2CCCN2C(=O)Nc2ccc(F)cc2F)n1` (centres undefined) gave Pf apPOL inh -5 and mHTT CaM bind -6.
COc1ccc(CN([C@H](C)C=O)S(=O)(=O)N(Cc2ccccc2)[C@H](C=O)C(C)C)cc1 was read as Pf apPOL inh 0 and mHTT CaM bind 97*.
COc1ccc(OC)c(S(=O)(=O)n2cc([N+](=O)[O-])cn2)c1 was read as Pf apPOL inh -11 and mHTT CaM bind 100*.
`c1ccc(N2N=C3N(c4ccccc4)C2N3c2ccccc2)cc1` gave mHTT CaM bind 77*.
`COc1cc(C2C3=C(Nc4c2c(=O)[nH]c(=O)n4C)c2ccccc2C3=O)ccc1O` (centres undefined) gave Pf apPOL inh -2 and mHTT CaM bind 10.
Screening Cn1c(=O)c2c(-c3ccccc3)n(-c3ccccc3O)cc2n(C)c1=O returned Pf apPOL inh -1 and mHTT CaM bind 9.
CCn1cc2c3c(cccc31)CN(C(=O)NCc1cccc(OC)c1)CC2 was read as Pf apPOL inh 5 and mHTT CaM bind 6.

Compound activity as filed in PubChem BioAssay.
